Screening data as filed in PubChem BioAssay.
Only some compounds are listed: those with a hit (about 11% of all), similar ones and a draw of the others.
Pf growth 96h = P. falciparum growth inhibition at 96 hours; 320,000 tested, 6.9% active; Potency, µM (series often up to 28.7 µM), without a hit: at the highest dose activity change, negative = inhibition, actives largely listed as inhibitors; P. falciparum luciferase reporter growth, 96 h; note: % is set by controls: 0 for no effect and ±100 for the full control effect
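Luminescence readout: decreased luciferase signal marks inhibited growth of reporter-expressing P. falciparum in infected red cells (2% hematocrit, 0.05% parasitemia final), exposed to compound two generations (96 h, 37 C, 5% CO2).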
Pf growth 48h = P. falciparum growth inhibition at 48 hours (one generation); AID 504832; 310,000 tested, 5.9% active; Potency, µM (titrated, usually from 28.7 µM), without a hit: at the top dose activity change, negative = inhibition, usual class: inhibitors; P. falciparum luciferase growth in erythrocytes, 48 h; note: % is set by controls: 0 for no effect and ±100 for the full control effect
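Growth was read as firefly luciferase luminescence after a 48 h, 37 C, 5% CO2 exposure of compounds to reporter-bearing P. falciparum cultures (0.1% parasitemia, 2% hematocrit final) in Albumax-supplemented RPMI 1640.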
HCV inh = HCV inhibition | Huh7.5.1 HCVcc-Cre infection, luciferase reporter, 44 h | Potency, µM (series often up to 41.8 µM), for inactives: top-dose activity change, negative = inhibition, most hits filed as inhibitors | 340,000 tested, 3.4% active; note: % is set by controls: 0 for no effect and ±100 for the full control effect
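Cells (1,000/well) were plated 4 h before compound, then infected with HCVcc-Cre virus (~0.5 moi). After 44 h further culture, infection was read as luciferase luminescence following a 15 min substrate incubation at room temperature.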
VACV Venus inh = vaccinia inhibition (Venus reporter); 330,000 tested, 0.46% active; AID 720580; Potency, µM (top dose mostly 36.5 µM), without a hit: at the highest dose activity change, negative = inhibition, most hits filed as inhibitors; Vaccinia virus Venus reporter expression, fluorescence; calls by dose curve; tested in A549 cells; note: % is set by controls: 0 for no effect and ±100 for the full control effect; nearly all actives have a fitted effect of over 30% in size
NS1 inh = influenza NS1 inhibition; Potency, µM (titrated, usually from 46.1 µM), for the others: at the highest dose activity, positive = more growth; 270,000 tested, 0.4% active; calls by dose curve; note: actives are rising curves; nearly all actives have a fitted effect of over 50% in size
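A cell-based growth assay was used: compounds that relieve NS1-induced slow growth of budding yeast raise OD600. Assay medium was yeast nitrogen base with ammonium sulphate and -URA supplement, pH 6.0, with 2% galactose.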
Vaccinia mCherry = vaccinia inhibition (mCherry reporter); 310,000 tested, 0.63% active; Vaccinia virus mCherry reporter infection, fluorescence; Potency, µM (titrated, usually from 36.5 µM), for the others: top-dose activity change, negative = inhibition, usual class: inhibitors; calls by dose curve; tested in A549 cells; note: % is set by controls: 0 for no effect and ±100 for the full control effect; nearly all actives have a fitted effect of over 35% in size
Starred values were filed as active, the others as inactive; i = inactive; ? = inconclusive; / = no result shown; [ ] = dose if it differs, or a comment. Unless noted, calls come from the whole dose curve; as a rule, active = well fitted inhibition curve with a large enough effect; inconclusive = small, poorly fitted or top-dose-only effect, or another doubt; inactive = no such curve, though single readings can be large or run the other way. Potency is the fitted concentration of half-maximal effect.

SMILES	Pf growth 96h	Pf growth 48h	HCV inh	VACV Venus inh	NS1 inh	Vaccinia mCherry
N=c1n(CCN2CCCCC2)c2ccccc2n1CC(=O)c1cccs1	10µM*	12µM*	?	-21%	3%	?
C#CCOCCOCCOCCNc1nc(N2CCOCC2)nc(N2CCN(C(=O)[C@H](CCC(=O)O)n3cc(C(N)Cc4ccc(O)cc4)nn3)CC2)n1 (stereo not given in full)	17%	3%	7%	-7%	2%	i
COc1cc(NC(=O)c2cc3c(=O)n(Cc4cccs4)ccc3nc2C)cc(OC)c1OC	/	/	/	-11%	/	i
CC(=O)N1N=C(c2c(O)n(C)c(=O)n(C)c2=O)CC1c1ccccc1 (stereo not given)	2.6µM*	3.7µM*	0%	-10%	3%	-3%
COc1ccc(NC(=O)c2cc(-c3ccccc3)nc3c2cnn3C(C)C)c(OC)c1	?	12µM*	?	/	/	/
CCN(CC(=O)Nc1c(F)cccc1F)C(=O)c1cc(-c2cccs2)nn1-c1ccccc1	-11%	?	14µM*	-10%	/	i
CCOc1nc(N=C(N)N)nc2c(C)cccc12	0.59µM*	8.3µM*	?	-14%	12%	-13%
COc1ccc(C2/C=C\CN(C(=O)Nc3ccccc3)CC(=O)N2Cc2ccc(F)cc2)cc1 (stereo not given)	22%	?	?	-10%	2%	i
CCOC(=O)c1cc(NC(=O)c2cc(C)on2)cc(C(=O)OCC)c1	341%	-5%	2%	/	?	/
COc1cc([C@@H]2CC=C(C(=O)O)[C@H](c3ccc(Cl)cc3)N2S(=O)(=O)c2ccc(C)cc2)cc(OC)c1OC	9.3µM*	9.3µM*	10%	-13%	/	-8%
COc1ccc(C)cc1NC(=O)CN1CCN(c2ccccc2F)CC1	0%	13µM*	?	1%	-42%	/
CC1(C)Cc2c(sc3c2c(=O)n(Cc2ccccc2)c2nncn32)CO1	-25%	0%	14%	1%	7%	/
COc1cccc(N(CC(=O)NC2CCCCC2)C(=O)CCC(=O)Nc2nccs2)c1	12µM*	?	-27%	-7%	20%	-20%
COCc1cc(=O)n2[nH]cc(-c3ccccc3)c2n1	-18%	30%	5%	-21%	-3%	-19%
O=C(c1ccccc1F)N1CCN(c2ccc([N+](=O)[O-])c(NCc3cccnc3)c2)CC1	10µM*	?	-5%	-8%	-5%	i
O=C(Nc1cccc(-c2nc3ccccc3[nH]2)c1)c1ccco1	15µM*	?	?	/	-110%	/
C=CCc1c(C)c(C#N)c2nc3ccccc3n2c1N1CCCCC1	1.9µM*	?	?	1%	0%	i
CCN(c1ccc(OC)cc1)S(=O)(=O)c1nnc(NC(=O)c2ccco2)s1	5%	?	22%	-8%	5%	-6%
CCOc1ccc2c(c1)C(C)=CC(C)(C)N2C(=O)Nc1ccccc1	15µM*	/	-5%	3%	4%	/
Cc1ccc(-n2ncc3c(=O)n(Cc4ccccc4C)cnc32)cc1C	/	/	/	-9%	/	-8%
Cc1cc2oc(=O)cc(CSc3nnc(-c4cccs4)o3)c2cc1C(C)C	?	8.3µM*	10µM*	-25%	?	-29%
Cc1ccc(Cn2ccc(=O)c(Cc3c(Cl)cccc3Cl)c2C)cc1	0.41µM*	?	?	-30%	-34%	/
CC(C)Cc1nc(N2CCC(C(N)=O)CC2)c2nnn(Cc3ccccc3)c2n1	10µM*	15µM*	-16%	/	1%	/
O=C(N1CCOCC1)N1CCN(S(=O)(=O)c2cccc([N+](=O)[O-])c2)CC1	28%	17%	9%	/	3%	/
Cc1nn(-c2ccccc2)c(Cl)c1C1C(C#N)=C(N)Oc2c1c(C)nn2-c1ccccc1 (stereo not given)	10µM*	10µM*	0%	-20%	4%	/
N#CC1(NC(=O)CSc2nnc(Nc3ccccc3F)s2)CCCC1	12µM*	?	5%	-7%	/	-10%
CN(Cc1cccc2cnccc12)C(=O)c1cc(COc2ccc(F)cc2Cl)on1	-1%	?	10µM*	1%	-12%	-12%
Cc1nc(N2CCN(c3ccccn3)CC2)c2c(C)c(C(=O)Nc3ccc(Cl)cc3)sc2n1	7%	?	?	/	1%	/
CCOC(=O)C(NC(=O)c1cccnc1)(Nc1cccc(C)n1)C(F)(F)F (stereo not given)	/	7%	1%	?	-2%	/
